Screening results (PubChem BioAssay)
Most compounds without a hit are left out; they make up all but 0.74% or so of the library.
LYPLA2 counter = LYPLA2 (human) inhibition in PME1 counter-screen | recombinant LYPLA2, FP-Rh probe fluorescence polarization | O95372 | AID 2177 | inhibition, % at 5.9 µM | 320,000 compounds, 0.38% hits;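 active = inhibition above the screen-wide mean plus 3 SD, limit set per campaign, cut at about 26% in these data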;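 note: 0% = LYPLA2 with DMSO and 100% = wells lacking LYPLA2 enzyme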
Target sequence (O95372 whole entry, looked up): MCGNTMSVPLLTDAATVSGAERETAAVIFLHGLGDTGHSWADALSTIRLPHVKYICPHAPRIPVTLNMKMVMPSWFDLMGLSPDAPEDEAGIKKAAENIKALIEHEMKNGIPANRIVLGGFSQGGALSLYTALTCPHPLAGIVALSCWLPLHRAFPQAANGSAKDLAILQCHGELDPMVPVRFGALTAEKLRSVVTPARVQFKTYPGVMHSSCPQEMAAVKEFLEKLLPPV
LYPLA1 counter = LYPLA1 (human) inhibition in PME1 counter-screen; O75608; recombinant LYPLA1, FP-Rh probe fluorescence polarization; inhibition, % at 5.9 µM; 320,000 compounds, 0.16% hits; AID 2174;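 active = inhibition above the mean of all tested compounds plus 3 SD, set per campaign, cut at about 14% in these data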;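 note: inhibitors block serine hydrolase probe labeling of LYPLA1 so polarization falls; 0% = enzyme with DMSO and 100% = wells lacking LYPLA1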
Target sequence (O75608 whole entry, looked up): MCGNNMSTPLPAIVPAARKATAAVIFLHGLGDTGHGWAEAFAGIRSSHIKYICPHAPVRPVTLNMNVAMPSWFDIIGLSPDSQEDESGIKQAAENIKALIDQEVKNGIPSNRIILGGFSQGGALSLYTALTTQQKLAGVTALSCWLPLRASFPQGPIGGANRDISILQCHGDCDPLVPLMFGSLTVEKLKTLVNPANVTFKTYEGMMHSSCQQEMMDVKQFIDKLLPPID
p97 ATPase inh = blocks human p97 ATPase activity. P55072. recombinant p97 ATPase, Kinase-Glo ATP luminescence, 3 h. inhibition, % at 8 µM. 220,000 compounds, 0.42% hits. AID 1481; in the data active = inhibition above about 15%;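 note: 0% = DMSO vehicle and 100% = wells lacking enzyme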
DTT redox prof = compounds producing H2O2 with reducing agent – biochemical, NIH compound library profiling, artefact control for MLSCN library redox annotation, primary screen. DTT-dependent redox cycling H2O2, phenol red/HRP absorbance; 100% = 100 µM peroxide control, 0% = buffer. 200,000 compounds, 0.03% hits. activation, % at 10 µM;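 active = activation of at least 50% relative to the plate's high and low controls in the primary single-dose screen; inactive = activation below 50%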;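 note: compound incubated with DTT at 0.8 mM final as the reducing agent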
LYPLA2 conf = counter-screen for PME1 inhibitors: confirmation of human LYPLA2 inhibitors | shares compounds with LYPLA2 counter | recombinant LYPLA2, FP-Rh probe fluorescence polarization | inhibition, % at 5.9 µM | 1,100 compounds, 72% hits;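 active = mean inhibition across replicates above the hit cutoff set in the primary screen, cut at about 26% in these data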;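 note: blocked labeling of the enzyme by serine hydrolase FP-Rh probe lowers polarization; 0% = enzyme with DMSO and 100% = wells lacking LYPLA2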
LYPLA2 ABPP = blocks human acyl-protein thioesterase 2 in gel ABPP | shares compounds with LYPLA2 counter | rhLYPLA2 in mouse brain proteome, gel ABPP FP-Rh | inhibition, % at 20 µM | 150 compounds, 30% hits;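 active = inhibition of LYPLA2 enzyme probe labeling above about 50%, limit read from the data; inactive = inhibition below that limit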;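 note: loss of FP-Rh probe labeling of the LYPLA2 gel band measured as band density; 0% = DMSO only control band and 100% = blank gel background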
* marks the source's active call; other numbers are inactive results; · = no result given.

SMILES | LYPLA2 counter | LYPLA1 counter | p97 ATPase inh | DTT redox prof | LYPLA2 conf | others
COc1cccc(-c2cc(C(=O)N3CCN(Cc4ccc5c(c4)OCO5)CC3)on2)c1 | 30* | 0 | · | · | 29*
COc1ccc(-c2cc(C(=O)N3CCN(c4ccc(F)cc4)CC3)no2)cc1OC | 39* | 3 | · | · | 33*
COc1ccc(C(=O)COc2ncnc3cc(Cl)ccc23)cc1 | 27* | 0 | -2 | · | 31*
CN(C)/N=C/c1c(O)ccc2ccccc12 | -1 | 0 | 0 | -1 | ·
C=CCn1c(Cc2ccccc2)nc2c(cnn2-c2ccccc2)c1=O | -3 | 1 | · | · | ·
COc1ccc(/C=C2\SC(=O)N(CC(=O)Nc3ccc(F)cc3)C2=O)cc1O | 49* | -14 | · | · | 54* | LYPLA2 ABPP=50*
Cc1nc(C(=O)NC2CCCCC2)sc1C1(C)CC(c2cccc([N+](=O)[O-])c2)=NO1 (centres undefined) | 50* | -1 | · | · | 60* | LYPLA2 ABPP=45
C[C@]1(CO)CCC[C@@]2(C)C1CC[C@@H](CO)[C@@H]2CCc1ccoc1 (some centres undefined) | -1 | -1 | · | · | ·
COc1ccccc1OCC(=O)NCCS(=O)(=O)N1CCN(c2ccc(F)cc2)CC1 | 5 | 1 | · | · | ·
O=C(NCc1ccccn1)c1ccc(OC2CCN(Cc3cccs3)CC2)cc1 | 28* | -2 | · | · | 6
O=C(c1ccco1)N1CCN(c2ncnc3c2nnn3Cc2ccccc2Cl)CC1 | 17 | 8 | 0 | 0 | ·
COc1ccccc1Nc1ncc(C(=O)N2CCN(Cc3ccc(OC)c(OC)c3OC)CC2)c2ccccc12 | 46* | 2 | 4 | 0 | 24
Cc1ccccc1CC1(CO)CCCN(C(=O)CCCN2CCCCC2=O)C1 (centres undefined) | 5 | 5 | -1 | 6 | ·
O=C(N1CCOCC1)n1cnc2ccccc21 | 2 | -1 | -9 | 0 | ·
CN(CC(=O)O/N=C(\N)c1ccccn1)S(=O)(=O)c1ccc(Br)cc1 | 40* | 3 | -6 | -1 | 22
N#Cc1c(NC(=O)CSc2nc3ccccc3s2)sc2c1CCCC2 | -14 | -9 | 1 | 0 | ·
CCCOc1ccc(-c2csc3ncn(Cc4ccc(C(=O)O)cc4)c(=O)c23)cc1 | 30* | -5 | 6 | 0 | 33*
COc1ccc(-n2c(SCC(=O)NCc3cccs3)nc3[nH]ncc3c2=O)cc1 | -2 | 1 | 0 | -1 | ·
COc1cc2c(cc1NC(=O)/C=C/c1ccc([N+](=O)[O-])cc1)oc1ccccc12 | -5 | -1 | 7 | 1 | ·
CC1=NN(CCC#N)C(=O)/C1=C/c1ccc(N(C)C)cc1 | 9 | 1 | -11 | 0 | ·
O=c1c2ccccc2c(-c2ccccc2)nn1Cc1ccc(Cl)cc1 | -7 | 2 | -4 | 3 | ·
CCC(OCC(O)CN1CCN(CCN2C(=O)c3cccc4cccc(c34)C2=O)CC1)c1ccccc1 (centres undefined) | 45* | 3 | -9 | -1 | 46*
COc1ccc(N(Cc2cc3cc(C)ccc3[nH]c2=O)C(C)=O)cc1 | 2 | 0 | · | · | ·
CCOc1ncccc1C(=O)N1CCN(c2cccc(C)c2C)CC1 | · | · | -5 | -1 | ·
CCN1C(=O)S/C(=C/c2ccc(Oc3ccc([N+](=O)[O-])cn3)c(OC)c2)C1=O | 32* | 4 | 1 | 0 | 41*
SMILES | LYPLA2 counter | LYPLA1 counter | p97 ATPase inh | DTT redox prof | LYPLA2 conf | others
CC(=O)c1ccc(OCc2cc(C(=O)N3CCC(c4ccncc4)CC3)no2)cc1 | 34* | 3 | · | · | 37*
CC(=O)c1ccc(N2CCN(c3ccc(C(F)(F)F)cn3)CC2)cc1 | 46* | 1 | 0 | 0 | 42*
O=C(N[C@@H]1C[C@H]2CC[C@@H]1C2)c1ccco1 | -2 | -3 | · | · | ·
O=C(CN1CCN(C(=O)CNC(=O)c2ccc(N3CCCC3=O)cc2)CC1)Nc1ccccc1Cl | 50* | 3 | · | · | 46*
COc1cc(/C=N/NC(=O)/C(=C\c2ccc([N+](=O)[O-])cc2)NC(=O)c2ccccc2)cc(OC)c1O | 39* | -2 | 12 | 0 | 42*
CC(=O)Nc1ccc(N2CCN(c3ccc(C(F)(F)F)cn3)CC2)nc1 | 52* | 4 | -4 | · | 51* | LYPLA2 ABPP=27
NC(=O)CC(NC(=O)c1cccc(Br)c1)c1ccc(N2CCN(c3ccccn3)CC2)c([N+](=O)[O-])c1 (centres undefined) | 23 | -4 | · | · | ·
C=CCN(c1ccc(C(=O)Nc2ccc(NC(C)=O)cc2)cc1)S(C)(=O)=O | 0 | -3 | 4 | 0 | ·
O=[N+]([O-])c1ccc(N2CCN(c3ccccc3)CC2)cc1 | -3 | -1 | · | · | ·
O=C(NC1CCC(O)CC1)c1cccnc1Sc1ccccc1Cl (centres undefined) | -1 | -3 | · | · | ·
CC1CCN(CCn2c(=S)[nH]c3ccccc3c2=O)CC1 | 5 | -2 | · | · | ·
Cc1cc(C)n(CC(=O)NNC(=O)c2ccc(NC(=O)CC#N)cc2)n1 | -4 | -6 | · | · | ·
CCOC(=O)C1=C(C)NC2=C(C(=O)c3ccccc32)C1c1ccc([N+](=O)[O-])o1 (centres undefined) | 2 | -6 | 7 | · | ·
O=[N+]([O-])c1ccc(Oc2ccc(/C=N/O)cc2)nc1 | 41* | 5 | 0 | 0 | 26*
O=C(NCCc1nccs1)C1CCC(=O)N(CCc2ccc(Cl)cc2)C1 (centres undefined) | 8 | 1 | · | · | ·
CC(C)[C@H]1C(=O)Nc2ccccc2N1C(=O)N[C@@H](Cc1ccccc1)C(=O)N[C@@H](C(=O)O)c1ccccc1 | -4 | 0 | · | · | ·
NC(=O)CC(NC(=O)c1ccc(Br)cc1)c1ccc(N2CCN(c3ccccn3)CC2)c([N+](=O)[O-])c1 (centres undefined) | 50* | 3 | · | · | 57* | LYPLA2 ABPP=37
O=C(C1CCC(CNS(=O)(=O)c2cccs2)CC1)N1CCN(c2ccc(Cl)cc2)CC1 (centres undefined) | 36* | 1 | · | · | 34*
CC(=O)Nc1cccc(-n2nnc(SCC(=O)N(C)c3ccccc3)n2)c1 | 34* | -1 | 2 | · | 40*
COc1ccc(/C=C2\SC(=O)N(CC(=O)Nc3cccnc3)C2=O)cc1OC | 35* | 0 | 2 | 0 | 26*
Cc1[nH]n(-c2ccccc2)c(=O)c1/C=C1/C=c2ccccc2=N1 | · | · | 1 | 0 | ·
O=C(Nc1ccc(N2CCN(C(=O)c3ccc(Cl)cc3)CC2)cc1)c1cccnc1 | 48* | 5 | 7 | 4 | 41*
O=C(Nc1ccc(Oc2ccccc2)cc1)C1CCN(c2c3c(nc4ncnn24)CCC3)CC1 | 28* | -2 | -2 | 3 | 22
CC1(C)C(/C=C/C=C/C=C/C=C2\N(CCCCS(=O)(=O)O)c3ccc4ccccc4c3C2(C)C)=[N+](CCCCS(=O)(=O)[O-])c2ccc3ccccc3c21 | -25 | -8 | · | · | ·
c1ccc(OCCN2CCN(Cc3nc(-c4ccc5c(c4)OCO5)no3)CC2)cc1 | 26* | -2 | -3 | 0 | 26
COc1ccc([C@H]2CC(=O)C=C(c3ccc(F)cc3OCc3ccccc3)C2)cc1OC | 27* | 2 | · | · | -4
